Screening results from PubChem.
3CLpro inhibitor = SARS-CoV 3CLpro protease inhibition | actives 0.14% (n = 290,000) | recombinant SARS-CoV 3CLpro, quenched FRET peptide cleavage | P0C6X7 | inhibition, % at 6 µM; in the data active = inhibition above about 12%
Autofluor counter = counter-screen for toxin protease inhibitors: compound fluorescence. compound autofluorescence counterscreen, microsphere flow cytometry; stronger effect = higher value. fluorescence intensity (test concentration not listed). actives 3.1% (n = 360,000); in the data active = fluorescence intensity above about 16000; inconclusive = no clear call, values can overlap the other calls
BoNT F protease = blocks Botulinum neurotoxin F light chain protease | AID 588497 | inhibition, % at 10 µM | Multiplex microsphere protease cleavage assay, flow cytometry | actives 0.22% (n = 360,000); in the data active = inhibition above about 35%, passing the limit was not always enough; inconclusive = no clear call, values can overlap the other calls; also: plate controls were buffer without enzyme for full effect and enzyme alone for no effect
Anthrax LF inh2 = blocks Bacillus anthracis lethal factor protease | actives 0.12% (n = 360,000) | AID 588501 | P15917 | multiplex microsphere protease cleavage assay, LF | inhibition, % at 10 µM; also: plate controls were buffer without enzyme for full effect and enzyme alone for no effect
Target sequence (P15917 whole entry, looked up): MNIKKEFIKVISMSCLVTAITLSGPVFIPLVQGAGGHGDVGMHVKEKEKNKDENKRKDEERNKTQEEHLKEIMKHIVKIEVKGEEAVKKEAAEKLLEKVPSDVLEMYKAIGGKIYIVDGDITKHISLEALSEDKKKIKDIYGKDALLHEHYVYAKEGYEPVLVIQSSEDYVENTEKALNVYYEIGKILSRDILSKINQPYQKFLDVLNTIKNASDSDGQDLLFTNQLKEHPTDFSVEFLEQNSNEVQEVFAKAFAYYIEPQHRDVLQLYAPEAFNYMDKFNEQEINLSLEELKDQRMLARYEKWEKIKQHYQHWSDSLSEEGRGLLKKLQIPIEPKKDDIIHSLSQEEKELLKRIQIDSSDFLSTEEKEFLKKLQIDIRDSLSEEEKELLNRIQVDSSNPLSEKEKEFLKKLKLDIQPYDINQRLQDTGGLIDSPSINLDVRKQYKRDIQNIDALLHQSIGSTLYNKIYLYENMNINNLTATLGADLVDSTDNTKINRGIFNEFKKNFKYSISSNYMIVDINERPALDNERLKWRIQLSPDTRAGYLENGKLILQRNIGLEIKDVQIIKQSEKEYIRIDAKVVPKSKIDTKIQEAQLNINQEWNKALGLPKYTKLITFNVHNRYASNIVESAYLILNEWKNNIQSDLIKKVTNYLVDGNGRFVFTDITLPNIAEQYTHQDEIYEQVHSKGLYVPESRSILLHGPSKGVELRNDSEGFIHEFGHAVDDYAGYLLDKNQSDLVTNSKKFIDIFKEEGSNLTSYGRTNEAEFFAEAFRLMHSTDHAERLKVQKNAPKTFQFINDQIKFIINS
BoNT A protease = inhibitors of Botulinum neurotoxin A light chain protease. inhibition, % at 10 µM. actives 0.17% (n = 360,000). multiplex microsphere protease substrate cleavage, flow cytometry; also: plate controls were buffer without enzyme for full effect and enzyme alone for no effect
CCHF vOTU inh-1 = blocks the CCHF virus ovarian tumor domain protease. actives 0.55% (n = 370,000). inhibition, % at 11.5 µM. CCHFV vOTU protease, Pep-AMC fluorescence; in the data active = inhibition above about 30%; also: 0% = vehicle wells with enzyme and 100% = no enzyme wells
CCHF vOTU inh-2 = confirmation of CCHF virus vOTU protease inhibitors. shares compounds with CCHF vOTU inh-1. Recombinant CCHFV vOTU, Pep-AMC fluorescence. inhibition, % at 11.5 µM. actives 17% (n = 1,900). AID 686976; in the data active = inhibition above about 30%
* = called active by the depositor; ? = inconclusive; . = no result given. Sampled rows, rich in hits. Any-hit rate of the full collection: about 3.9%. Rule as the data show it, unless noted: active = inhibition above about 30%; inconclusive = no clear call, values can overlap the other calls; inactive = below that.

SMILES | 3CLpro inhibitor | Autofluor counter | BoNT F protease | Anthrax LF inh2 | BoNT A protease | CCHF vOTU inh-1 | CCHF vOTU inh-2
COc1cccc2c1OCC/C2=N\NC(=O)COc1ccccc1C | -1 | 1897 | 1 | -3 | 0 | -11 | .
COc1ccc(-c2oc3ncnc(NCCCN4CCOCC4)c3c2-c2ccc(OC)cc2)cc1 | 2 | 10421 | -14 | 0 | 0 | -13 | .
CC[C@H](CCCCCC#N)CCC(=O)N(c1ccccc1)c1ccccc1 | . | . | . | . | . | 12 | .
FC(F)(F)C1=Nc2cccc3cccc(c23)N1 | . | 5368 | 3 | 0 | 1 | 41* | 17
COc1ccc(C(=O)/C=C/c2ccc(OCc3ccccc3)cc2)cc1CSCC(=O)O | 4 | 4410 | 4 | -2 | -1 | 36* | 3
C=C(C)c1cccc(C(C)(C)NC(=O)NCc2ccc(OC)cc2)c1 | 5 | 2555 | -6 | 2 | 0 | 2 | .
CCCCCCNC(=O)OC12CN(C(=O)OC(C)C)N(C(=O)OC(C)C)CC1(O)CN(S(=O)(=O)c1ccc(C)cc1)C2 (centres undefined) | . | 3029 | -2 | -5 | 0 | 37* | 11
COc1cc(O)c(NC(C)=O)c2nonc12 | -3 | 5994 | 27 | 6 | ? | 40* | -20
COc1ccccc1N(C)S(=O)(=O)c1ccc(C(=O)Nc2cccc(S(=O)(=O)N3CCOCC3)c2)cc1 | . | 3719 | 1 | -7 | -1 | 35* | -13
COc1ccc(-n2nnc3c(=O)n(Cc4ccccc4C)cnc32)cc1 | -3 | 11273 | -13 | -7 | -1 | . | .
CC(C)CNc1cccc2c1S(=O)(=O)N(Cc1cn(Cc3cccc(C(F)(F)F)c3)nn1)Cc1ccccc1O2 | . | . | . | . | . | 14 | .
CCC(=NCC1CCCO1)c1c(O)n(Cc2ccccc2)c(=O)[nH]c1=O (centres undefined) | 1 | 15866 | 0 | -1 | 1 | 33* | -5
O=C1Nc2ccc([N+](=O)[O-])cc2C1(O)N1CCCCCC1 (centres undefined) | 4 | 8184 | -7 | -2 | -2 | 30* | -3
C[C@@H]1C[C@H]2[C@@H](C)C(=O)N3[C@H](c4ccccc4)[C@H](C)C[C@H]3[C@@H](C)C(=O)N2[C@@H]1c1ccccc1 | . | . | . | . | . | 6 | .
c1ccc(Nc2nc(N3CCCCC3)nc(N3CCCCC3)n2)cc1 | 1 | 4303 | 9 | 2 | 0 | 20 | .
COC(=O)C1C(O)=C(C=Nc2ccc(N)cc2)C(=O)CC1(C)C (centres undefined) | 0 | 8440 | -2 | -16 | 0 | 40* | -4
Cc1ccc(-n2c3nc(=O)[nH]c(=O)c-3cc3cc([N+](=O)[O-])ccc32)cc1C | 1 | 2562 | -2 | -1 | 0 | 31* | -4
S=C(Nc1ccc2nsnc2c1)N1CCCC1 | -1 | 4436 | -10 | -7 | 2 | 105* | -12
O=C1C(Cl)=C(NCCN2CCOCC2)C(=O)c2ccccc21 | 1 | 3943 | ? | 9 | -4 | 43* | 62*
C=CCN1C(=O)[C@H](CC(=O)NCCCC)[C@@]2(C(=O)OCC)CCCC=C12 | . | . | . | . | . | 0 | .
Cc1noc(C)c1C(=O)OCC(=O)Nc1ccc(N2CCOCC2)cc1 | . | . | . | . | . | 32* | -12
CCN(Cc1cn(Cc2ccccc2)nn1)S(=O)(=O)c1ccc(F)cc1Br | . | . | . | . | . | 1 | .
Cc1cc(OCc2cc(C(=O)N(C)Cc3nonc3C)no2)cc(C)c1Cl | 4 | 5960 | -7 | 0 | -1 | 31* | 1
COC(=O)c1cc(OC)c(OC)cc1NC(=O)c1ccco1 | -4 | 3074 | -2 | 0 | 1 | 2 | .
COc1cccc(NC(=O)C2CCCN2C(=O)Nc2cccc3c2OCO3)c1 (centres undefined) | . | . | . | . | . | 8 | .
SMILES | 3CLpro inhibitor | Autofluor counter | BoNT F protease | Anthrax LF inh2 | BoNT A protease | CCHF vOTU inh-1 | CCHF vOTU inh-2
O=C1c2ccccc2C(=O)C12OC2c1cccc2ccccc12 (centres undefined) | -1 | 2550 | 1 | 1 | 2 | 87* | 48*
O=C(NCCc1ccc(F)cc1)c1ccc2c(c1)ncn2C1CCCCC1 | . | . | . | . | . | -1 | .
O=C(Nc1ccccc1C(=O)O)c1cccc(NC(=O)c2ccc(Br)o2)c1 | 6 | 2174 | 11 | -3 | 0 | 30* | 2
c1cc2ccn(CC3CC3)c2cc1-c1ccc2ccn(CC3CC3)c2c1 | . | . | . | . | . | 0 | .
O=c1[nH]c(Nc2ccccc2Cl)cc2ccccc12 | . | 4265 | -2 | -4 | 0 | 94* | -71
Cc1ccsc1C(=O)OCC(=O)Nc1cccc(S(=O)(=O)N2CCOCC2)c1 | 0 | 2052 | -2 | 0 | 0 | 14 | .
CCn1c(SCC(=O)NN=Cc2cc(OC)ccc2OC)nnc1-c1ccc(OC)cc1 | . | . | . | . | . | -5 | .
CCOC(=O)/C=C1\CN(Cc2cc(OC)c(OC)c(OC)c2)S(=O)(=O)c2ccc(C(F)(F)F)cc21 | 1 | 3950 | -4 | -10 | 0 | 33* | 3
CCCNC(=O)Nc1ccc2c(c1)C(=O)N(C)[C@H]1CC[C@@H](CC(=O)OC)O[C@H]1CO2 | . | . | . | . | . | -4 | .
COc1cc(/C=C2/C(=O)N(c3cccc(Br)c3)N=C2C)cc(OC)c1O | 5 | 3924 | -9 | -6 | -5 | 92* | -26
CC(C)(C)NC(=S)Nc1ccc(Nc2ccccc2)cc1 | 1 | 9593 | -10 | -22 | -1 | -1 | .
O=C(Nc1ccc2c(c1)OCO2)N1CCN(c2ccccc2Cl)CC1 | 7 | 11444 | 4 | -5 | 0 | -7 | .
CN1C(=O)CC(NNC(=O)c2ccccc2)C1=O (centres undefined) | 1 | 3433 | -8 | -4 | 0 | 13 | .
CC(=O)Nc1cccc(NC(=O)c2ccc(Br)cc2)c1 | 3 | 4321 | -7 | -4 | -1 | 5 | .
CCOC(=O)NC[C@@]1(C(=O)OC)CC(=O)N(Cc2ccc(Cl)cc2)[C@@H]1c1ccc(OC)cc1 | . | . | . | . | . | 8 | .
O=c1ccc2[n+]([O-])c3ccc(O)cc3oc-2c1 | 1 | 4208 | -2 | 1 | -1 | 50* | 27
C/C(=N\NC(=O)c1cc2ccccc2cc1O)c1ccccn1 | 2 | 4424 | 14 | 8 | 2 | 28 | .
O=C(NC1CCCCN(Cc2cccc(F)c2)C1=O)c1ccc(-c2ccccc2)cc1 (centres undefined) | . | . | . | . | . | 8 | .
Fc1ccc(-c2n[nH]c(=S)n2N=Cc2ccc(OCc3ccccc3)cc2)cc1 | . | . | . | . | . | 18 | .
Nc1ccc(N(CCO)CCO)cc1 | 4 | 4273 | -9 | -3 | 0 | 57* | 27
Cc1ccc(CN(C(=O)C(F)(F)F)C(C(=O)NC2CCCCC2)c2ccco2)cc1 (centres undefined) | 2 | 2768 | ? | 5 | 2 | 30* | -7
CCSc1ccc([C@@H]2[C@@H]3C(=O)N(CC)C(=O)[C@@H]3[C@]3(C(=O)OC)CCCCN23)cc1 | . | 3027 | -11 | -1 | 0 | 6 | .
Oc1cc(NCCN2CCOCC2)cc2cccnc12 | . | 2791 | -6 | -5 | 0 | 99* | 46*
Cc1ccc(S(=O)c2ccc([N+](=O)[O-])c3nonc23)cc1 (centres undefined) | . | 2848 | 0 | 4 | 4 | 32* | 18
